The record followed here is ChEMBL document CHEMBL1961873, “Compounds: GSK PKIS; Assays: Nanosyn kinase panel” (2012).

Assay [1] addresses T1, Serine/threonine-protein kinase D2 (Homo sapiens) (UniProt Q9BZL6).
T1 sequence (whole entry): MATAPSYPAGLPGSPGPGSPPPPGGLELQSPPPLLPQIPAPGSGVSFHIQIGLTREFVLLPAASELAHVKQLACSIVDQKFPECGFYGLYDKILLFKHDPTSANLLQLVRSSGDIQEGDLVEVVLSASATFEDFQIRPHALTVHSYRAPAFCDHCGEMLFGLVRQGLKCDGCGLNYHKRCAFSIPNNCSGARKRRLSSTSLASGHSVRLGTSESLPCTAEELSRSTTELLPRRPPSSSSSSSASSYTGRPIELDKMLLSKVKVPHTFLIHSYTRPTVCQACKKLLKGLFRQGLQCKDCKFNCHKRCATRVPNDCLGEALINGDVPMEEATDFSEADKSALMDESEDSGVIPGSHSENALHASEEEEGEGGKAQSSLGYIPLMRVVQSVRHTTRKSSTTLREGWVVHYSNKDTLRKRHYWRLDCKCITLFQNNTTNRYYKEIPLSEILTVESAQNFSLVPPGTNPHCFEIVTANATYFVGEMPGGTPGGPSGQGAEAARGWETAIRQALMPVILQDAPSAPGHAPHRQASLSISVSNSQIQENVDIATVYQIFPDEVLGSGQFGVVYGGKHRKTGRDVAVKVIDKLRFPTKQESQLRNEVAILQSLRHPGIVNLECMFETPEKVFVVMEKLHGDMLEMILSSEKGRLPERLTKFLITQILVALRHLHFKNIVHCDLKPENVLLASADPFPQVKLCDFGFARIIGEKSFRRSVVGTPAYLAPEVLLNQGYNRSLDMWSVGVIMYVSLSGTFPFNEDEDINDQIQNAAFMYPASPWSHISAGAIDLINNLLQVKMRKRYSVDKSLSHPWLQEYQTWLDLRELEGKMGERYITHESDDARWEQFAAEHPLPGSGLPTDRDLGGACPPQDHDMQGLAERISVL
The settings on record: at 1 µM.

In assay [2] the target is T2, Serine/threonine-protein kinase D3 (Homo sapiens) (UniProt O94806).
T2 sequence (whole entry): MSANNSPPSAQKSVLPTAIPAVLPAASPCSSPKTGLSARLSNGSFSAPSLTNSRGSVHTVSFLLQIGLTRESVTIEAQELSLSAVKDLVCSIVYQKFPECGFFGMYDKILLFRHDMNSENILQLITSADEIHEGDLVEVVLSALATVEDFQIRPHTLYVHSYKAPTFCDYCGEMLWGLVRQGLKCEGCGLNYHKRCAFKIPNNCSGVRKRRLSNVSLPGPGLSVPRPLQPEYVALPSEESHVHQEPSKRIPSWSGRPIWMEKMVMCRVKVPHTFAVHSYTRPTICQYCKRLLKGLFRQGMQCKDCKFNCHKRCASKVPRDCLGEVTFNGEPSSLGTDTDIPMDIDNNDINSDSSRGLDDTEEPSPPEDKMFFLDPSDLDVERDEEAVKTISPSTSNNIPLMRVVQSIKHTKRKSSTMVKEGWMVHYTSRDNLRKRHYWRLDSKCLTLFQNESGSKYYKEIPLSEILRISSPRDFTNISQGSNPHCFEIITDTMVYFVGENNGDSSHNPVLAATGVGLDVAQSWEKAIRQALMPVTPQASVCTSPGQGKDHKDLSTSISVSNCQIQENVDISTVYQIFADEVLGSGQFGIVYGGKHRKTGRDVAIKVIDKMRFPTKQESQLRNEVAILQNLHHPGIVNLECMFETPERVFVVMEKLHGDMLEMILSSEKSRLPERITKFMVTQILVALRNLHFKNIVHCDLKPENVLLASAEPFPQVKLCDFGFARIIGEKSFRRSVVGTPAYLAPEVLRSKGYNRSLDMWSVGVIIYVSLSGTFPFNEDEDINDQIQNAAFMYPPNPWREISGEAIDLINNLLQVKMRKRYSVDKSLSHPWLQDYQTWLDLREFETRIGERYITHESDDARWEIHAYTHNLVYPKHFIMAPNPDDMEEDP
The settings on record: at 0.1 µM.

In assay [3] the target is T2, Serine/threonine-protein kinase D3 (Homo sapiens). The settings on record: at 1 µM.
The target in assay [4] is T3, cGMP-dependent protein kinase 1 (Homo sapiens) (UniProt Q13976).
T3 sequence (whole entry): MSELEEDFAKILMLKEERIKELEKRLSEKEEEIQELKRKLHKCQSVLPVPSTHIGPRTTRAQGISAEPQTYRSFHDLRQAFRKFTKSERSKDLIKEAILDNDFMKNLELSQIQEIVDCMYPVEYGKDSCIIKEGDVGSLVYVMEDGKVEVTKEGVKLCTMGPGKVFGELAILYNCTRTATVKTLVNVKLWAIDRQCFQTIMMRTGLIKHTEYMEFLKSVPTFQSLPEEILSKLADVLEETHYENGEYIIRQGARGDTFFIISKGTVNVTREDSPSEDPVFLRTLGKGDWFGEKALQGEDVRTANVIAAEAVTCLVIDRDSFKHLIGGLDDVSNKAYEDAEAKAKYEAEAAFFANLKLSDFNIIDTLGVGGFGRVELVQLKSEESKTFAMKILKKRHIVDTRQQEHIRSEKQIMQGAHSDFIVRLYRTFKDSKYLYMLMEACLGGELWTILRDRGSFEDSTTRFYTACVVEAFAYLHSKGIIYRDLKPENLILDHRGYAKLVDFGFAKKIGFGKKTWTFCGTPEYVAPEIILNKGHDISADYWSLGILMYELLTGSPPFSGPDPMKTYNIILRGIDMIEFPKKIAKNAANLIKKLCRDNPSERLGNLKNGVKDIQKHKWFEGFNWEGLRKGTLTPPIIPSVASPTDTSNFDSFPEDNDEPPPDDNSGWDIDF
The conditions noted are these: at 0.1 µM.

Assay [5] has as its target T3, cGMP-dependent protein kinase 1 (Homo sapiens). The settings on record: at 1 µM.
For assay [6], the target named is T4, cGMP-dependent protein kinase 2 (Homo sapiens) (UniProt Q13237).
T4 sequence (whole entry): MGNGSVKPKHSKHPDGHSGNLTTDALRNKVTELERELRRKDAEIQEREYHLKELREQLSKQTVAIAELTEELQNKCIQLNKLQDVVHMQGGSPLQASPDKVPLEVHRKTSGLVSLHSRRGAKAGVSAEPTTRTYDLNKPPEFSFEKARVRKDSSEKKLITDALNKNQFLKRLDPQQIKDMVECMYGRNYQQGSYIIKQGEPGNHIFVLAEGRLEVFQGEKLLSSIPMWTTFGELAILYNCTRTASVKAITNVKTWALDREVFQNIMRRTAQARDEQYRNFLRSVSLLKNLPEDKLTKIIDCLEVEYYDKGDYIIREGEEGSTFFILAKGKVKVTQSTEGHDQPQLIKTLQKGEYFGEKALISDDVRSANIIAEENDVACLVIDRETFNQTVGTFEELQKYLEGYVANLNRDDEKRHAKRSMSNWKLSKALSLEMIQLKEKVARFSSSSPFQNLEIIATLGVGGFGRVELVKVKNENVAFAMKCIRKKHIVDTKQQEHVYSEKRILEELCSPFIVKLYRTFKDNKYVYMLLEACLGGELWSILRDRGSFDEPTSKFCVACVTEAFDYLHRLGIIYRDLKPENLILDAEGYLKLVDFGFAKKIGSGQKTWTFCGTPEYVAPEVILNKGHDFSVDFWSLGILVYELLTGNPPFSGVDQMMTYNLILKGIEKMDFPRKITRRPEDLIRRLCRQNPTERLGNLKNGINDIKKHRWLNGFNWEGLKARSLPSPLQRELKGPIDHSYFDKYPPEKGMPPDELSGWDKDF
The conditions noted are these: at 0.1 µM.

Assay [7] has as its target T4, cGMP-dependent protein kinase 2 (Homo sapiens). The settings on record: at 1 µM.
In assay [8] the target is T5, cAMP-dependent protein kinase catalytic subunit PRKX (Homo sapiens) (UniProt P51817).
T5 sequence (whole entry): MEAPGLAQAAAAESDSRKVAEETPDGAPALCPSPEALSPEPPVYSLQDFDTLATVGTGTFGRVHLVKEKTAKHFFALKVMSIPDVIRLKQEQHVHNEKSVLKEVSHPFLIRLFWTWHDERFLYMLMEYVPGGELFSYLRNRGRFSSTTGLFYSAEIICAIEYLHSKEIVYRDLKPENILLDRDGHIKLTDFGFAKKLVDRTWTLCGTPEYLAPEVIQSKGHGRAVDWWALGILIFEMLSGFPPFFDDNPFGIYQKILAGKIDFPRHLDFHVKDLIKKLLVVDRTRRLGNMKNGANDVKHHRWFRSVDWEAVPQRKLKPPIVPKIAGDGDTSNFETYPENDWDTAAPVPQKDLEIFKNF
The settings on record: at 0.1 µM.

Assay [9] concerns the target T5, cAMP-dependent protein kinase catalytic subunit PRKX (Homo sapiens). The conditions noted are these: at 1 µM.
Assay [10] addresses Rho-associated protein kinase 1 (Homo sapiens) (UniProt Q13464). The settings on record: at 0.1 µM.

“And” between values parts separate entries of the source, which are not always exact repeats. Equal entries are not always repeated.

Rho-associated protein kinase 1 (Homo sapiens), sequence (Q13464 2-1354 limits assumed): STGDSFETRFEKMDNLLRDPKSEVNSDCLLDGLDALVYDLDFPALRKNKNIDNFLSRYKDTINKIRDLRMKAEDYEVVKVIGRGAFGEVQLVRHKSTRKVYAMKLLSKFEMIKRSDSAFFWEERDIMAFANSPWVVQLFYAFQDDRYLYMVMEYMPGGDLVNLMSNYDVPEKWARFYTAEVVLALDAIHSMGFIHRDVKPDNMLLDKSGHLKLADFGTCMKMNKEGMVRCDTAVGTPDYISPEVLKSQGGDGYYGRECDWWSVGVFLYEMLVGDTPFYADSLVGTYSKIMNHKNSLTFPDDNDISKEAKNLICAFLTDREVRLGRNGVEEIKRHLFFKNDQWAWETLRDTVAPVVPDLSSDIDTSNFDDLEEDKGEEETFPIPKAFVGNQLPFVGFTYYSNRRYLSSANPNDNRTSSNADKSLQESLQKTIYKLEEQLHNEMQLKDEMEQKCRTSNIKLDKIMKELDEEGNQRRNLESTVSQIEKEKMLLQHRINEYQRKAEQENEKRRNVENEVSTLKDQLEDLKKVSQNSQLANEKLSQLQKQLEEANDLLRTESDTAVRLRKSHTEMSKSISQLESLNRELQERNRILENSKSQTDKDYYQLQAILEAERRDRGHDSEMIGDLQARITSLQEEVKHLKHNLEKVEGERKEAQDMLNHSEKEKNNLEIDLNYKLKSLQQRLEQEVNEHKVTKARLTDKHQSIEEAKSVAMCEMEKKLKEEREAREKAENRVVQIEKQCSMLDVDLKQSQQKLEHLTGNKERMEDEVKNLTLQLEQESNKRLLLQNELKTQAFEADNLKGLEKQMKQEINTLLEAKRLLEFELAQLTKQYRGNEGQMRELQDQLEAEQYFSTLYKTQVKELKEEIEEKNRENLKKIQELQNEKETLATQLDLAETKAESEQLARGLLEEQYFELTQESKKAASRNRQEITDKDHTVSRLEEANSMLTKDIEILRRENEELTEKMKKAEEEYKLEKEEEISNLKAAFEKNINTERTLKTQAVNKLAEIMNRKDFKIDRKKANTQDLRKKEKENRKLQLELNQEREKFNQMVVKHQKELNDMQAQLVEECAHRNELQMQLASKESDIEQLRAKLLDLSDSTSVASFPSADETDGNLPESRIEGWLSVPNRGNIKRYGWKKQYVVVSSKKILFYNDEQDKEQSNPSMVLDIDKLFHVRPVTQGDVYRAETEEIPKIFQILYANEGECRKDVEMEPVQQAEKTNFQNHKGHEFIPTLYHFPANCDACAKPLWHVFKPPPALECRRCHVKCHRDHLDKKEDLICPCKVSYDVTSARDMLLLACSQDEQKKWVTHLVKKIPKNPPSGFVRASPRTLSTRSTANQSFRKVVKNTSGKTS

For orientation: inhibition means the relative decrease from the control value, in per cent. Consider `NS(=O)(=O)c1cccc(N/C=C2\C(=O)Nc3ccccc32)c1`, for which the inhibition was determined as 11% in assay [1]; 5% in assay [2]; 9.04% in [3]; 3.34% in assay [4]; 4.68% in assay [5]; 1.91% in assay [6]. The inhibition in assay [7] was found to be 7.34%; in assay [8], 1.79%; in assay [9] it was 2.25%; in assay [10] it was 1.58%.

As for `Cc1nnc(-c2cccc(-c3ccc(C(=O)NCC4CC4)cc3)c2)o1`, the inhibition in [1] stood at 7.93%; in assay [2], 6.14%; in [3], 7.35%; in [4], 3.58%; in [5], 5.43%; in assay [6] it was 3.23%. The inhibition came out at 3.44% in assay [7], 3.54% in assay [8], 4.63% in assay [9] and 0.97% in assay [10].

For `COc1ccc(-c2nn3ncccc3c2-c2ccnc(Nc3ccc(F)c(F)c3)n2)cc1`, the inhibition was found to be 5.42% in [1]; 4.4% in assay [2]; 5.09% in assay [3]; 2.68% in assay [4]; 3.58% in [5]; 5.81% in assay [6]. Also, the inhibition in assay [7] came to 5.3%; in assay [8], 3.54%; in assay [9], 8.39%; in [10] it was 1.21%.

Turning to `CS(=O)(=O)CCNCc1ccc(-c2ccc3ncnc(Nc4ccc(OCc5cccc(C(F)(F)F)c5)cc4)c3c2)o1`, the inhibition in assay [1] came to 4.34%; in [2], 5.01%; in assay [3], 5.61%; in [4], 3.52%; in assay [5] it was 4.77%; in [6], 2.31%. Further, the inhibition in assay [7] was 6.67%; in [8] it was 2.61%; in assay [9], 1.41%; in assay [10] it was 2.09%.

Turning to `COC(=O)Nc1nc2cc(Oc3ccc(NC(=O)Nc4ccccc4)cc3)ccc2[nH]1`, the inhibition in assay [1] was 2.45%; in assay [2] it was 2.48%; in [3], 2.79%; in assay [4] it was 0.72%; in assay [5], 2.97%; in assay [6], 1.5%. The inhibition in assay [7] came out at 1.55%; in assay [8], 2.09%; in assay [9], 3.93%; in assay [10], 2.24%.

Regarding `CNC(=O)c1ncccc1Nc1nc(Nc2cc3c(cc2OC)CCCN3C(=O)CN(C)C)nc2[nH]ccc12`, the inhibition turned out to be 41.6% in [1]; 9.65% in [2]; 55.3% in [3]; 1.9% in [4]; 7.42% in assay [5]; 3.34% in assay [6]. For the same molecule, the inhibition was 5.86% in assay [7], 1.64% in [8], 1.14% in assay [9] and 1.58% in [10].

For `CN1CCN(Cc2ccc(-c3cc4ncnc(Nc5ccc(OCc6cccc(F)c6)c(Cl)c5)c4s3)o2)CC1`, the inhibition in assay [1] was 4.28% and 7.23%; in assay [2], 2.56% and 5.35%; in assay [3] it was 4.4% and 6.3%; in [4], 2.05% and 4.47%; in [5], 1.78% and 7.9%; in assay [6] it was 0.82% and 2.4%. The inhibition was 0.79% and 5.44% in [7]; 1.82% and 3.39% in assay [8]; 1.45% and 5.71% in [9]; 1.65% and 1.83% in assay [10].

For `N#Cc1ccc2c(-c3ccnc(NC4CC4)n3)c(-c3ccc(F)cc3)nn2c1`, the inhibition in assay [1] is 44.2%; in [2] it was 6.5%; in [3] it was 41.7%; in assay [4], 1.2%; in [5], -0.35%; in assay [6], 0.69%. The inhibition is -1.36% in assay [7], 1.65% in assay [8], 0.23% in [9] and 0.62% in assay [10].
